The text below walks through data of PubChem BioAssay AID1531 (NMMLSC, 2009).

Out of some 290,000 compounds screened, about 3,300 (1.1%) were called active. The entries come from a sample that favours actives as a whole. Unmarked numbers belong to inactive results. No stated cut-off is given here; in the data, active means binding response below about 67% or above about 130%; inconclusive means no clear call, values can overlap the other calls; inactive means in between.

For the experiment, the target named is Mitogen-activated protein kinase kinase kinase 2 (Homo sapiens) (UniProt Q9Y2U5). In words: wildtype MEKK2 PB1-MEK5 interaction, increase or decrease – biochemical, multiplex bead flow cytometry, Alexa488-MEK5, primary screen (AID 1531). The conditions noted are these: Alexa488-MEK5 binding to MEKK2 WT, at 10 µM, actives lie on both sides. (In general: A flow cytometer gives signals particle by particle.)
As to `CCCCCCCCCCCCn1ccc(=N)cc1`, the binding response (% of control) was 173% (active). Turning to `CCOP(=S)(OCC)C(O)CCCCCn1c(=O)c(F)cn(C2CCCO2)c1=O` (stereo not given), the binding response (% of control) was 106%. Regarding `O=C(O)COc1ccccc1/C=C1\C(=O)NC(=O)N(CCC2=CCCCC2)C1=O`, the binding response (% of control) was -4% (active). For `O=C1NC(=O)N(Cc2ccco2)C(=O)/C1=C\c1cccn1CCOc1ccccc1`, the binding response (% of control) was 110%. Consider `COC(=O)C1=C(c2cc3ccccc3o2)C[C@@H]2CC[C@H]1N2C(=O)NC1CCCCC1`, for which the binding response (% of control) is 101%.

Take `Cc1ccc2c(c1)=C/C(=C\c1c(O)[nH]c(=O)[nH]c1=O)C(=O)N=2`: the binding response (% of control) is 99%.

Take `O=C1NC(=O)N(CCc2ccc(F)cc2)C(=O)/C1=C/C=C/c1ccccc1`: the binding response (% of control) is 97%. For `c1ccc(CCNC2CCCCCC2)cc1`, the binding response (% of control) was 101%.

With `COC(=O)C1=C(c2cc3ccccc3s2)C[C@@H]2CC[C@H]1N2C(=O)NCc1cccc2ccccc12`, the binding response (% of control) is 93%. The same measure for `CNCC(O)c1cc(F)c(OCc2ccccc2)c(OCc2ccccc2)c1F` (stereo not given): 141% (active); for `N#Cc1ccc(Cn2cc(C(=O)c3ccco3)c3ccccc32)cc1`: 98%; for `COC(=O)N1C(c2ccccc2)C1c1ccccc1` (stereo not given): 101%. Take `c1ccc(CC2CCCCN2)cc1` (stereo not given): the binding response (% of control) was 107%. The same measure for `CN(C)S(=O)(=O)c1cc(C(=O)N2CCC(C(=O)O)(c3ccccc3)CC2)ccc1Cl`: 106%. Turning to `COc1ccc(-n2c(O)c(C(C)=Nc3ccc4c(c3)CCC4)c(=O)[nH]c2=O)cc1`, the binding response (% of control) was 99%.
